Data as given in PubChem BioAssay.
Activity calls are given as the source filed them.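 Rule for the calls, unless noted: active = fluorescence slope higher than the sample average by over 3 SD (cut at about -0.22 in these data, passing the limit was not always enough); inactive = the rest.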

How the values were obtained:
[1] = endothelial E-selectin expression blockers – imaging, HUVEC, immunofluorescence, MLSMR starter and 10KST1 sets, primary screen (AID 487;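 active = visually confirmed hit in the image check and inhibition above 20%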;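 for inhibition: signal is fraction of cell area covered by stained E-selectin grains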;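 for nuclei count: 100% = median nuclei count of all wells on the same plate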); details: HUVEC TNFalpha-induced E-selectin immunofluorescence imaging, at 2 µM; inhibition: stronger effect = higher value; nuclei count: measured here: cell number, toxicity
[2] = Primary imaging screen for DUSP6 inhibitors that restore phospho-Erk in transfected HeLa cells, chemical complementation (AID 609;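 active = compounds giving at least 50% inhibition in the cell-based MKP-3 phosphatase rescue imaging test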;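 for inhibition: phospho-Erk level distribution per well compared with pooled transfected vehicle control wells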); details: HeLa MKP-3 transfected, phospho-Erk imaging KS statistic, at 10 µM, cells stimulated with TPA for 15 min
[3] = biological target: Dual specificity protein phosphatase 6 (Homo sapiens) (UniProt Q16828); experiment: as above; details: HeLa MKP-3 transfected, phospho-Erk imaging KS statistic; at 10 µM; stronger effect = higher value; cells stimulated with TPA for 15 min
Chain of Dual specificity protein phosphatase 6 (Homo sapiens) (Q16828 whole entry, looked up): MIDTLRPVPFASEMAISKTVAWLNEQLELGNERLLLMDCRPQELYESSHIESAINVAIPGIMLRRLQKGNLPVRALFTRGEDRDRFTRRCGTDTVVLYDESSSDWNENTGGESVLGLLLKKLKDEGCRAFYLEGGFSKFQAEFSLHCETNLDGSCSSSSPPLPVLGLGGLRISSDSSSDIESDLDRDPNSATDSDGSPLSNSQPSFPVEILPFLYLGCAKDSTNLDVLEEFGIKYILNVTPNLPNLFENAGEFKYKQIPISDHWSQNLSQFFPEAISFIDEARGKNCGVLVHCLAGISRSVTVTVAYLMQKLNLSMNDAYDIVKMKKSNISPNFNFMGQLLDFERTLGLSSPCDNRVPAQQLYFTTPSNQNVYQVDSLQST

[4] = biological target: Voltage-gated potassium channel subunit beta-2 (Rattus norvegicus) (UniProt P62483); experiment: inhibitors of rat Kvbeta2 reductase activity – biochemical, NADPH fluorescence, primary screen (AID 622); details: recombinant KvBeta, 4-cyanobenzaldehyde reduction, at 10 µM, stronger effect = higher value;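 note: slope of raw intensity against log time taken from 70 to 1610 s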
Chain of Voltage-gated potassium channel subunit beta-2 (Rattus norvegicus) (P62483 whole entry, looked up): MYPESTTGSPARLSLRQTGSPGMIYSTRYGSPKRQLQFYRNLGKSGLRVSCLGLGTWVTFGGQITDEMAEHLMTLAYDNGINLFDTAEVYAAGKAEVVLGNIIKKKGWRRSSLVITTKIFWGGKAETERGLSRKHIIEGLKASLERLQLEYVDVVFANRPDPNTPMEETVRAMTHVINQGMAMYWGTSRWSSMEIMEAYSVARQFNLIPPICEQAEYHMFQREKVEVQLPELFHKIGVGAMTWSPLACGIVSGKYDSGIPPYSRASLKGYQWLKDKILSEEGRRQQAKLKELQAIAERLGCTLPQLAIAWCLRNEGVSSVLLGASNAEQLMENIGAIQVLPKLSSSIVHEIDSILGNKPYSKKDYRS

[5] = biological target: Voltage-gated potassium channel subunit beta-2 (Rattus norvegicus) (UniProt P62483); experiment: enhancers of rat Kvbeta2 NADPH turnover – biochemical, NADPH fluorescence, primary screen (AID 623;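 active = NADPH fluorescence slope more negative than the mean of all samples by about 3 SD, 99.7% confidence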;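 note: fluorescence intensity change per second fitted from 20 to 320 s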); details: Recombinant KvBeta, NADPH fluorescence decrease slope, 10 min; at 10 µM; stronger effect = lower value
[6] = biological target: Muscarinic acetylcholine receptor M4 (Homo sapiens) (UniProt P08173); experiment: M4-linked GIRK flux change, two-sided – cell-based, HEK293 M4/GIRK, thallium flux, BTC-AM, M4 allosteric agonist project, primary screen (AID 625;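 active = fluorescence slope after compound addition differing from the mean of all tested samples at 99.7% confidence, mostly higher but some lower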;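 note: thallium influx through GIRK channels coupled to M4 in HEK293 cells with BTC-AM dye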); details: at 10 µM, actives lie on both sides
Chain of Muscarinic acetylcholine receptor M4 (Homo sapiens) (P08173 whole entry, looked up): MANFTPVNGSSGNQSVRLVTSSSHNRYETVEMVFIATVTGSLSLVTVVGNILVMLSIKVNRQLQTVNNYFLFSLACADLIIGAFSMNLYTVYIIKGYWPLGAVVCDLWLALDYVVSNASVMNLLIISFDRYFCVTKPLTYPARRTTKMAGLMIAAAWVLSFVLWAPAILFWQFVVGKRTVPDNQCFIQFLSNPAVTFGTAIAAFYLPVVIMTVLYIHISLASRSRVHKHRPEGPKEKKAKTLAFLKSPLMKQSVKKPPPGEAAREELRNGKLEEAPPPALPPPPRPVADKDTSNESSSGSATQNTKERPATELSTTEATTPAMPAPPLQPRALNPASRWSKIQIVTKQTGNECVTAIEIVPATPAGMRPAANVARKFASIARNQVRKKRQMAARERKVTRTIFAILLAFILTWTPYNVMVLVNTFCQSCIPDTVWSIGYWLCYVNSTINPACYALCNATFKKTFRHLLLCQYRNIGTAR

[7] = inhibitors of larval lipid processing in zebrafish, primary screen, whole organism, PED6 fluorescence, gall bladder and intestine (AID 686;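 active = a full or partial loss of lipid-probe fluorescence in the fish gall bladder, intestine or both, judged by eye; inactive = no fluorescence loss, or compound toxic to the fish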;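 note: larvae 5 to 7 days old with five fish per well; signal comes from phospholipase A2 cleavage of quenched PED6 carried via bile; overnight exposure to compound and PED6 before scoring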); details: Zebrafish larvae PED6 lipid processing, fluorescence scoring; screened at 20 µM (by protocol)
[8] = loss of swimming-algae plug formation – whole organism, Chlamydomonas reinhardtii, WT vs cilia-less mutant, absorbance, 96-well, primary screen (AID 463189;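 active = inhibition at or above 50% relative to wild type and mutant plate controls; inactive = inhibition below 50%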;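 note: 0% = wild type cc124 cells in DMSO and 100% = ciliumless bld1 mutant cells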); details: Chlamydomonas reinhardtii gravitaxis, OD600 absorbance, 2 days; at 10 µM; stronger effect = higher value
[9] = blockers of RIG-like receptor reporter activation – cell-based, Sendai virus stimulus, luciferase, 10K MLSCN set, TLR/RLR signaling modifier project, primary screen (AID 602276;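 active = inhibition at or above 50% at 10 µM; inactive = inhibition below 50%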;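 note: firefly luciferase from ISG56 promoter only with Renilla not read in this screen; 0% = Sendai virus plus DMSO and 100% = medium plus DMSO without virus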); details: HEK293 RL24 IRF3 luciferase reporter, at 10 µM, stronger effect = higher value
[10] = TLR3 IRF3 reporter activation blockers – cell-based, poly I:C stimulus, luciferase, 10K MLSCN set, primary screen (AID 602277;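 active = inhibition of the reporter signal at or above 50%; inactive = inhibition below 50%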); details: HEK293-TLR3 RL24 IRF3 luciferase reporter, at 10 µM, stronger effect = higher value
[11] = reduction of polyQ htt aggregates in cells – imaging, exon1htt(103Q)mCFP cells, high-content imaging, primary screen (AID 483;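 active = visual image review flags a hit and inhibition of aggregation exceeds 20%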;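 note: compound exposure lasted 3 days before fixation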;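 for nuclei count: percent of the per-plate median nuclei count of sample wells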); details: exon1htt(103Q)mCFP cell line, aggregate imaging, at 2 µM; inhibition of aggregation: stronger effect = higher value; nuclei count: measured here: cell count, toxicity
[12] = biological target: Alpha-2C adrenergic receptor (Homo sapiens) (UniProt P18825); experiment: compounds altering alpha2C-coupled GIRK flux – cell-based, HEK293 alpha2C/GIRK1/2, thallium flux, primary screen (AID 624;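 active = fluorescence slope after compound addition differing from the mean of all screened samples at 99.7% confidence, in either direction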;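 note: slope of fluorescence ratio to pre-addition baseline per second over 15 to 24 s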); details: thallium flux BTC fluorescence, at 10 µM, actives lie on both sides
Chain of Alpha-2C adrenergic receptor (Homo sapiens) (P18825 whole entry, looked up): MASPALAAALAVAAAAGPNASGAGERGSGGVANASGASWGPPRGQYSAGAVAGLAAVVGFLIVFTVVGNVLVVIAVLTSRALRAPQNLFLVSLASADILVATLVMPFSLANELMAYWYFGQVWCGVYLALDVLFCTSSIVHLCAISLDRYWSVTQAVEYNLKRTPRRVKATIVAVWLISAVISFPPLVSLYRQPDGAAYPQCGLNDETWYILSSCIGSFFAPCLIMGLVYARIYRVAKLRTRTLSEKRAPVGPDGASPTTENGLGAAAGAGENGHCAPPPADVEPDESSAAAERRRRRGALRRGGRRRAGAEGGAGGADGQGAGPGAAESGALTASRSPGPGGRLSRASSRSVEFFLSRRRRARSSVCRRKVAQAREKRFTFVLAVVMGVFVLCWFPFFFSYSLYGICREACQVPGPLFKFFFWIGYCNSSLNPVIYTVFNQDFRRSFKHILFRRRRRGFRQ

[13] = measured here: cell density z-score
[14] = measured here: nuclear c-Myc green intensity z-score
[15] = measured here: nuclear pErk red intensity z-score, stronger effect = higher value

Cc1ccc(N2CN=c3s/c(=C\c4cccnc4)c(=O)n3C2)cc1
inactive: inhibition [1] -18.9% | inhibition [3] 1.75% | fluorescence slope [4] -0.483 | NADPH fluorescence slope [5] -4.2e-05 | fluorescence slope [6] 0.00552 | outcome [7] | inhibition [8] 36.5%
-0.873: z-score [2, 13]
0.442: z-score [2, 14]
0.633: z-score [2, 15]
87.4%: nuclei count [1]

COc1ccc(CN2CC(C(=O)NCc3ccccn3)CC2=O)cc1 (stereo unspecified)
inactive: fluorescence slope [4] -0.582 | NADPH fluorescence slope [5] -2.5e-07 | fluorescence slope [6] 0.00691 | inhibition [9] 14.9% | inhibition [10] 23.4%

O=C(CN(Cc1ccco1)C(=O)CNS(=O)(=O)c1ccc(Cl)cc1)NCc1ccc(F)cc1
inactive: inhibition of aggregation [11] -10.4% | inhibition [1] -185% | fluorescence slope [4] -0.567 | NADPH fluorescence slope [5] -6.4e-06 | fluorescence slope [6] 0.00551 | inhibition [9] 22.1% | inhibition [10] 27.5%
159%: nuclei count [1]
97.5%: nuclei count [11]

C1CCC2=NCCCN2CC1
99.2%: nuclei count [1]
102%: nuclei count [11]
inactive: inhibition of aggregation [11] 7.9% | inhibition [1] -40.2% | fluorescence slope [4] -0.37 | NADPH fluorescence slope [5] 4.2e-05 | slope [12] 0.00592 | inhibition [9] 10.9% | inhibition [10] 20.9%

O=C(NC1CCCCC1)[C@H](O)[C@@H](O)C(=O)NC1CCCCC1
inactive: inhibition [1] -94% | inhibition [3] 5.57% | fluorescence slope [4] -0.381 | NADPH fluorescence slope [5] -4.7e-05 | fluorescence slope [6] 0.00717 | outcome [7] | inhibition [8] -2.73%
-1.12: z-score [2, 13]
140%: nuclei count [1]
0.563: z-score [2, 14]
0.453: z-score [2, 15]

Clc1ccc(-c2nnc3sc(-c4ccc(Br)o4)nn23)cc1
inactive: inhibition of aggregation [11] 10.6% | inhibition [1] -136% | fluorescence slope [4] -0.346 | NADPH fluorescence slope [5] 2.1e-05 | slope [12] 0.0087 | inhibition [9] 6.08% | inhibition [10] -13%
181%: nuclei count [1]
97.9%: nuclei count [11]

CC(=O)N1CCc2cc(S(=O)(=O)NCCC(=O)NC3CCCc4ccccc43)ccc21 (stereo unspecified)
inactive: fluorescence slope [4] -0.388 | NADPH fluorescence slope [5] -4e-05 | slope [12] 0.00543 | outcome [7] | inhibition [9] -3.18% | inhibition [10] -2.7%

CCOC(=O)CNC(=O)C(Cc1ccccc1)NS(=O)(=O)c1ccc2c(c1)CCC(=O)N2 (stereo unspecified)
inactive: fluorescence slope [4] -0.438 | NADPH fluorescence slope [5] -0.000333 | fluorescence slope [6] 0.00524 | inhibition [9] 0.424% | inhibition [10] 15.6%

CC1(C)CC(=O)C(C=N)=C(O)C1
inactive: inhibition [1] -29.4% | inhibition [3] -3.98% | fluorescence slope [4] -0.384 | NADPH fluorescence slope [5] -3.8e-05 | fluorescence slope [6] 0.00587 | outcome [7] | inhibition [8] 3.24%
0.177: z-score [2, 15]
169%: nuclei count [1]
-0.419: z-score [2, 13]
-0.908: z-score [2, 14]

Cc1cc(C)cc(N(CC(=O)Nc2cccc(C)n2)S(=O)(=O)c2c(C)noc2C)c1
inactive: fluorescence slope [4] -0.598 | NADPH fluorescence slope [5] -3.4e-05 | slope [12] 0.00547 | inhibition [9] 11.9% | inhibition [10] 42.2%

CCOc1ccc2[nH]c(C)cc(=O)c2c1
inactive: fluorescence slope [4] -0.554 | NADPH fluorescence slope [5] 1.5e-05 | slope [12] 0.00617 | inhibition [9] -6.31% | inhibition [10] 16%

CC(C)(C)C1CCc2onc(C(=O)Nc3cnn(Cc4ccc(F)cc4)c3)c2C1 (stereo unspecified)
inactive: fluorescence slope [4] -0.58 | NADPH fluorescence slope [5] 1.6e-05 | fluorescence slope [6] 0.00687 | inhibition [9] 12% | inhibition [10] 19.7%

CCCNC(=O)C1CN(S(=O)(=O)c2ccccc2)CCN1S(=O)(=O)c1ccccc1 (stereo unspecified)
inactive: fluorescence slope [4] -0.512 | NADPH fluorescence slope [5] -3.4e-05 | slope [12] 0.00614 | inhibition [9] 9.56% | inhibition [10] 19%

O=C(Nc1cc(Cl)ccc1Cl)c1noc2c1CCCC2
inactive: fluorescence slope [4] -0.601 | NADPH fluorescence slope [5] -9e-06 | slope [12] 0.00618 | inhibition [9] -3.4% | inhibition [10] 26.6%

CN(C)CCOC(c1ccccc1)c1ccccc1 (tested in a mixture with another compound)
inactive: inhibition [1] -105% | inhibition [3] 13.3% | fluorescence slope [4] -0.486 | NADPH fluorescence slope [5] -8.1e-06 | slope [12] 0.00507 | inhibition [9] 23.9% | inhibition [10] 33.9%
-0.839: z-score [2, 15]
131%: nuclei count [1]
0.752: z-score [2, 13]
0.00544: z-score [2, 14]

COc1ccc(CNC(=O)COC(=O)c2n[nH]c3ccccc23)cc1OC
inactive: inhibition of aggregation [11] -22.1% | inhibition [1] -287% | fluorescence slope [4] -0.382 | NADPH fluorescence slope [5] 1.4e-05 | slope [12] 0.00438 | inhibition [9] 6.09% | inhibition [10] -3.54%
171%: nuclei count [1]
108%: nuclei count [11]
